A short description of experiment [1]: qHTS assay to identify small molecule antagonists of the estrogen related receptor (ERR) signaling pathway from Tox21 library - cell viability counter screen (AID 1224834). Note: nearly all actives have a fitted effect of over 30% in size. Note: potency is the fitted concentration of half-maximal effect. The method in brief: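 CellTiter-Fluor fluorescence measured; ERR cells; 17.5 h compound incubation at 37 C; 30 min reagent step.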
A general note: Quantitative high-throughput screening tests each substance at several concentrations.

Experiment [2] has as its target Luciferin 4-monooxygenase (Photinus pyralis) (UniProt P08659). The experiment in a line: qHTS assay to identify small molecule inhibitors of firefly luciferase (AID 1224835). Note: series mostly up to about 120 µM; nearly all actives have a fitted effect of over 25% in size. The procedure, abridged:
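Quantitative HTS format; KM concentrations of both substrates. Purified P. pyralis FLuc activity quantified from luminescence images.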

Experiment [3] can be described thus: qHTS assay to identify small molecule agonists of the constitutive androstane receptor (CAR) signaling pathway - cell viability counter screen (AID 1224836). For viability change, negative = cytotoxic: series mostly up to about 92 µM. Note: nearly all actives have a fitted effect of over 45% in size. Note: potency is the fitted concentration of half-maximal effect. The method in brief: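 23 h treatment, 37 C, 5% CO2. Cell line: HepG2 stably expressing hCAR with a CYP2B6-2.2kb construct. Co-treatment: PK11195, 0.75 uM final. Read-out: CellTiter-Fluor fluorescence intensity.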

A short description of experiment [4]: qHTS assay to identify small molecule antagonists of the constitutive androstane receptor (CAR) signaling pathway - cell viability counter screen (AID 1224837). For activity change, negative = cytotoxicity: series mostly up to about 92 µM. Note: nearly all actives have a fitted effect of over 45% in size. Note: potency is the fitted concentration of half-maximal effect. The method in brief: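 Using CellTiter-Fluor, viability is scored in HepG2 cells stably carrying hCAR and a 2.2kb CYP2B6 reporter after 23 hr compound exposure across 15 concentrations, with CITCO present at 50 nM.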

The target of experiment [5] is Nuclear receptor subfamily 1 group I member 3 (Homo sapiens) (UniProt Q14994). The experiment in a line: qHTS assay to identify small molecule antagonists of the constitutive androstane receptor (CAR) signaling pathway (AID 1224838).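 Note: HepG2 cells stably expressing hCAR with CYP2B6 luciferase reporter stimulated by CITCO; nearly all actives have a fitted effect of over 40% in size.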 Note: potency is the fitted concentration of half-maximal effect. The method in brief:
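Reporter luminescence was quantified after 24 h exposure of hCAR/CYP2B6-2.2kb double-stable HepG2 cells to compounds at 15 concentrations in the presence of 50 nM CITCO final.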

Experiment [6] shares this target. In words: qHTS assay to identify small molecule agonists of the constitutive androstane receptor (CAR) signaling pathway (AID 1224839). For activation: series mostly up to about 92 µM. Note: nearly all actives have a fitted effect of over 15% in size. Note: potency is the fitted concentration of half-maximal effect. The procedure, abridged:
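Compounds tested at 15 concentrations on HepG2 cells stably harbouring hCAR and CYP2B6-2.2kb reporter constructs, co-treated with PK11195 (0.75 uM final), 24 h at 37 C; luminescent reporter signal quantified.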

The nature of experiment [7]: qHTS assay to identify small molecule antagonists of the estrogen related receptor signaling pathway with the pleiotropic PPARgamma coactivator (PGC) from Tox21 10K library - cell viability counter screen (AID 1224840; active = well fitted cell-killing curve with a large enough effect in the repeat runs, not every such curve was filed as active; note: nearly all actives have a fitted effect of over 40% in size; note: potency is the fitted concentration of half-maximal effect). The procedure, abridged: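 Here the PGC/ERR cells serve as a cytotoxicity control: they are exposed to compounds for 17.5 hours at 37 C, and live-cell signal is quantified using CellTiter-Fluor fluorescence.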

A short description of experiment [8]: qHTS assay to identify small molecule antagonists of the estrogen related receptor signaling pathway with the pleiotropic PPARgamma coactivator (PGC) from Tox21 10K library (AID 1224841; call rule not given here; note: actives are mostly falling curves and most rising ones were filed inactive; nearly all actives have a fitted effect of over 50% in size; note: potency is the fitted concentration of half-maximal effect; for activity, negative = inhibition: series mostly up to about 92 µM). The procedure, abridged: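 Each well held 2,000 PGC/ERR cells, pre-incubated six hours (37 C, 5% CO2). Test substances in DMSO were added by pin tool and left for 18 h at 37 C before luciferase detection by One-Glo.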

Experiment [9] is described as follows: qHTS assay to identify small molecule agonists of the estrogen related receptor signaling pathway with the pleiotropic PPARgamma coactivator (PGC) from Tox21 10K library (AID 1224842). Note: nearly all actives have a fitted effect of over 15% in size. The procedure, abridged: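 PGC/ERR reporter cells (NTP line) were seeded 2,000 per well, rested 6 h at 37 C/5% CO2, then pin-dosed with compounds in DMSO for 18 h at 37 C; luciferase read by One-Glo luminescence after 30 min at room temperature.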

Experiment [10] has as its target Thyrotropin receptor (Homo sapiens) (UniProt P16473). In words: qHTS assay to identify small molecule agonists of the thyroid stimulating hormone receptor (TSHR) signaling pathway (AID 1224843; calls by dose curve; note: nearly all actives have a fitted effect of over 45% in size). The procedure, abridged: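 TSHR-expressing HEK293 cells (800 per well) were exposed to compounds for 30 min at room temperature. cAMP was then detected by HTRF competition with cAMP-d2 and anti-cAMP cryptate, read after 1 h at room temperature. Fifteen concentrations, triplicate.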

Several values for one entry are separate records, joined by “and”; a condition that tells them apart may be missing. Equal values may be shown once. Inconclusive results are not listed. A number with no mark means an inactive call. Activity calls are given as the source filed them. Unless noted, calls come from the whole dose curve; as a rule, active = well fitted curve in the direction sought with a large enough effect in the repeat runs; inconclusive = weak or mixed curves; inactive = no such curve, though single readings can be large; an effect the other way counts as inactive or inconclusive.
% is set by controls: 0 for no effect and ±100 for the full control effect.

Chain of Luciferin 4-monooxygenase (Photinus pyralis) (P08659 whole entry, looked up): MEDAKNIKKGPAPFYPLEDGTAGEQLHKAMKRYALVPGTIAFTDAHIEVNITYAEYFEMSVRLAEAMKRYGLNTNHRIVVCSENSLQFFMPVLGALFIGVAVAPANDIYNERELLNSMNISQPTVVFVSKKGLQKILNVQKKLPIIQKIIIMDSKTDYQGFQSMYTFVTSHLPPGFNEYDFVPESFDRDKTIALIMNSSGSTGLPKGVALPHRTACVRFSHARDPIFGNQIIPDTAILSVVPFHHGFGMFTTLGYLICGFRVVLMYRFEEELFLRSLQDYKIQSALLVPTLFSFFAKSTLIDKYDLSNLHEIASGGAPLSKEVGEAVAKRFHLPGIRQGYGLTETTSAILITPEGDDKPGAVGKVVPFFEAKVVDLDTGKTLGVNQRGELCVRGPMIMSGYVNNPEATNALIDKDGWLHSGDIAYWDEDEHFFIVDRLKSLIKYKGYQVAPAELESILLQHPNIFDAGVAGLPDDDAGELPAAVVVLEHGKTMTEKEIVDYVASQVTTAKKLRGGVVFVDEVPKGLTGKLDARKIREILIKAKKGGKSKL
Chain of Nuclear receptor subfamily 1 group I member 3 (Homo sapiens) (Q14994 whole entry, looked up): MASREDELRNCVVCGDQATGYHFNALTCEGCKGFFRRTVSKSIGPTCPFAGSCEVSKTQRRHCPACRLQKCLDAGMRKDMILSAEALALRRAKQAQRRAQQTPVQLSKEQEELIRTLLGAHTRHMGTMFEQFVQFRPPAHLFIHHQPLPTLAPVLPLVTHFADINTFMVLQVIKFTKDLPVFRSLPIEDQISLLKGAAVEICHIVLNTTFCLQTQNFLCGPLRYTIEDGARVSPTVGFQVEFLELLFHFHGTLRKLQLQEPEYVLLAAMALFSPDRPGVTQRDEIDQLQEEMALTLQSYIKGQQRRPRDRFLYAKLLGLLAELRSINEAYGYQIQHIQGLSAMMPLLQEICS
Chain of Thyrotropin receptor (Homo sapiens) (P16473 whole entry, looked up): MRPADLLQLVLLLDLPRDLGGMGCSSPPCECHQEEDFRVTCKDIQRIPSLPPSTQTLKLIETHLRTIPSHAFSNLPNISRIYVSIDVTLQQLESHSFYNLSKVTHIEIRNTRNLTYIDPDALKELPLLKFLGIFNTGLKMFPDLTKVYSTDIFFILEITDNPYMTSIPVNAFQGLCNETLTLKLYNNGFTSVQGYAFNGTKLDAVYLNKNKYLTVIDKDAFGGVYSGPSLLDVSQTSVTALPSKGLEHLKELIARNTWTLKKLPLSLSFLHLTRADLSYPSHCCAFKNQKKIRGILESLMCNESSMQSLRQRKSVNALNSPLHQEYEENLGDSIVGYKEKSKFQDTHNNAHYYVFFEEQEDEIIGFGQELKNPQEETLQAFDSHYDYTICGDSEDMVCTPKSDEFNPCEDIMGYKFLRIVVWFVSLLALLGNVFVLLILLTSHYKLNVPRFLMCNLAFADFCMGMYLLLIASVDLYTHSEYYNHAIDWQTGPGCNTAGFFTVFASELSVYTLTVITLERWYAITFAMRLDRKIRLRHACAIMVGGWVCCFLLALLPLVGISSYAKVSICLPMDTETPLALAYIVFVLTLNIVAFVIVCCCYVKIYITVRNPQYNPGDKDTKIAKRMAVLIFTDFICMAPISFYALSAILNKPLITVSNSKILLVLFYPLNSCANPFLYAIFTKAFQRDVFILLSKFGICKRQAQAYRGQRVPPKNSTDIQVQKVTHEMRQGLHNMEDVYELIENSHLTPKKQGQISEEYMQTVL

For the compound `CC1=CC[C@H](C(C)C)C=C1`, the Potency result in [1], in experiment [2], in [3], in [4], in experiment [5] and in [6] was “inactive” throughout. Also, the Potency entry in experiment [7] is “inactive”.

On to `C=CC1CC2C=CC1C2` (stereo not drawn), for which the Potency entry in experiment [1], in [2], in [3], in experiment [4], in experiment [5] and in experiment [6] was “inactive” each time. In experiment [7], the Potency entry is “inactive”.

Take `CCCCOC(=O)CCCCCCCC(=O)OCCCC`: the Potency result in experiment [1], in experiment [2], in [3], in experiment [4], in experiment [5] and in experiment [6] was “inactive” throughout. Moreover, the Potency entry in [7], in experiment [8], in experiment [9] and in experiment [10] was “inactive” throughout.

For `CCCCNc1ccc(C(=O)OCCOCCOCCOCCOCCOCCOCCOCCOCCOC)cc1`, the Potency result in experiment [1], in experiment [2], in [3], in experiment [4], in experiment [5] and in experiment [6] was “inactive” each time. The Potency result in experiment [7], in experiment [8] and in experiment [10] was “inactive” in each case.

With `CC(C)(O)c1ccc(CNC(=O)c2cccnc2Oc2ccc(F)cc2)cc1`, the Potency entry in experiment [1], in experiment [2], in experiment [3], in experiment [4], in experiment [5] and in experiment [7] was “inactive” throughout. Moreover, the Potency result in [9] and in experiment [10] was “inactive” throughout. Further, the Potency was 27.3 µM (active) in experiment [6] and 48.6 µM (active) in [8].

As for `NCCCN1CCOCC1`, the Potency result in [1], in experiment [2], in [3], in experiment [4], in [5] and in experiment [6] was “inactive” throughout. Further, the Potency result in experiment [7], in [8], in [9] and in experiment [10] was “inactive” each time.

Take `Nc1ccccc1S(=O)(=O)c1ccccc1`: the Potency result in [1], in [2], in [3], in experiment [4], in experiment [5] and in experiment [7] was “inactive” in each case. In addition, the Potency entry in experiment [9] and in experiment [10] was “inactive” each time. For the same compound, the Potency in experiment [6] is 68.6 µM (active).

As for `C#Cc1cccc(Nc2ncnc3cc(OCCOC)c(OCCOC)cc23)c1`, the figures for the Potency in [1] and in experiment [6] were 8.41 µM (active) and 7.5 µM (active), respectively. The Potency entry in [2], in [3], in experiment [4], in experiment [5], in experiment [7] and in [9] was “inactive” each time. Further, in experiment [10], the Potency result is “inactive”.

In the case of `OCCNCc1ccccc1`, the Potency entry in experiment [1], in experiment [2], in experiment [3], in experiment [4], in [5] and in experiment [6] was “inactive” in each case. In experiment [7], the Potency result is “inactive”.

On to `CCN(CC)CCOC(=O)C(c1ccccc1)C1CCCCC1` (stereo not drawn), for which the Potency in experiment [1] was 29.8 µM (active). Moreover, the Potency result in experiment [2], in experiment [3], in [4], in experiment [5] and in experiment [6] was “inactive” each time.

Regarding `CN(C)CCN(Cc1ccsc1)c1ccccn1`, the Potency entry in experiment [1], in experiment [2], in [3], in [4], in experiment [5] and in [6] was “inactive” each time. For the same compound, in experiment [7], the Potency entry was “inactive”.

On to `C=CCOC(=O)CCC1CCCCC1`, for which the Potency entry in experiment [1], in experiment [2], in [3], in [4], in [5] and in experiment [6] was “inactive” throughout. In addition, the Potency result in [7], in experiment [9] and in [10] was “inactive” in each case.

Regarding `CC(=O)OC[C@H]1O[C@@H](n2ncc(=O)[nH]c2=O)[C@H](OC(C)=O)[C@@H]1OC(C)=O`, the Potency entry in experiment [1], in experiment [2], in [3], in [4], in experiment [5] and in [6] was “inactive” in each case. The Potency entry in [7] and in [10] was “inactive” in each case.

On to `CC1OC(=O)C(C)OC1=O` (stereo not drawn), for which the Potency result in experiment [1], in [2], in [3], in experiment [4], in experiment [5] and in experiment [6] was “inactive” throughout. The Potency result in experiment [7] and in experiment [10] was “inactive” each time.

Turning to `CN(C)CCN(Cc1ccc(Cl)cc1)c1ccccn1`, the Potency entry in [1], in experiment [2], in [3], in [4], in experiment [5] and in experiment [6] was “inactive” each time. Besides, the Potency result in [7] and in [10] was “inactive” in each case.

`CN(C)CCOC(c1ccccc1)c1ccc(Br)cc1` (stereo not drawn): the Potency result in experiment [1], in [2], in experiment [3], in experiment [4], in experiment [5] and in experiment [6] was “inactive” each time. Further, the Potency result in experiment [9] and in [10] was “inactive” each time.

Take `CCCCCCCCCCCc1ccccc1`: the Potency result in experiment [1], in [2], in [3], in [4], in experiment [5] and in experiment [6] was “inactive” in each case. The Potency entry in experiment [7] and in experiment [10] was “inactive” each time.

Consider `Cc1oc2c(NC(=O)c3c(Cl)cccc3Cl)cccc2c1C(C)(C)O`, for which the Potency was 43.3 µM (active) in [1] and 5.45 µM (active) in experiment [5]. Moreover, the Potency result in experiment [2], in [3], in [4], in [6] and in experiment [9] was “inactive” throughout.

With `CN(C)c1ccc(CCO)cc1`, the Potency entry in experiment [1], in [2], in experiment [3], in experiment [4], in experiment [6] and in experiment [7] was “inactive” throughout. Moreover, in experiment [10], the Potency entry was “inactive”. Besides, the Potency in [5] was 27.1 µM (active).

As for `C[C@@H]1C[C@H]2[C@@H]3CCC4=CC(=O)C=C[C@]4(C)[C@@]3(F)[C@@H](O)C[C@]2(C)[C@@]1(O)C(=O)COC(=O)c1ccncc1`, the Potency entry in [1], in [2], in experiment [3], in experiment [4], in experiment [5] and in experiment [6] was “inactive” throughout. Besides, the Potency entry in experiment [7] and in [10] was “inactive” throughout.

Regarding `Brc1c2ccccc2c(Br)c2ccccc12`, the viability change, negative = cytotoxic in experiment [1] is -0.56% [at 8.39 µM]; in experiment [3] it was 3.16% [at 8.39 µM]; in experiment [7], 6.16% [at 8.39 µM]. Also, the activity change, negative = inhibition in [2] is 2.43% [at 10.5 µM]. Also, the activity change, negative = cytotoxicity in [4] is 6.42% [at 8.39 µM]. Moreover, the activity, negative = inhibition in experiment [5] was 22.1% [at 8.39 µM]. The activation in [6] is 11.6% [at 8.39 µM]; in experiment [10], -2.14% [at 8.39 µM].

As for `COc1ccnc(CS(=O)c2nc3ccc(OC(F)F)cc3[nH]2)c1OC` (stereo not drawn), the Potency entry in experiment [1], in [2], in experiment [3], in experiment [4], in [5] and in [6] was “inactive” each time. Also, the Potency entry in experiment [7] and in experiment [10] was “inactive” each time.

Take `CCCCCCCCCOS(=O)(=O)O`: the Potency entry in [1], in experiment [2], in experiment [3], in experiment [4], in experiment [5] and in [6] was “inactive” throughout. The Potency entry in experiment [7] and in [10] was “inactive” throughout.

With `C=C(C)C(=O)OCCO`, the Potency entry in experiment [1], in experiment [2], in experiment [3], in [4], in experiment [5] and in experiment [6] was “inactive” throughout. Also, the Potency entry in [7] and in experiment [10] was “inactive” in each case.

For the compound `C=CC(=O)OCCOCCOCCOCCOC(=O)C=C`, the Potency in experiment [1] was 30.8 µM (active) and 24.1 µM (active); in [3], 54.8 µM (active) and 60.6 µM (active); in experiment [4], 48.8 µM (active) and 54 µM (active); in experiment [5], 61.4 µM (active); in [7], 27.4 µM (active) and 27.1 µM (active). The Potency entry in [2], in [6] and in experiment [10] was “inactive” in each case.
